The values below come from PubChem BioAssay AID808 (Columbia University Molecular Screening Center, 2007).

Out of some 93,000 compounds screened, about 180 (0.19%) were called active. The full list was thinned out, with actives kept by preference. A number with no mark means an inactive call.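 The calls were made as follows: active = activation above the screen mean plus 3 SD, with well images confirming the hit on visual review (cut at about 28% in these data, passing the limit was not always enough); inconclusive = activation above that limit but images do not confirm it; inactive = activation not above that limit.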

The nature of the experiment: enhancers of endothelial VCAM-1 upregulation by TNFa – imaging, HUVEC, TNFa stimulus, immunofluorescence, primary screen (AID 808).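 Also: signal is the number of cytoplasmic VCAM-1 stained grains per positive cell.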 The conditions noted are these: HUVEC TNFa-stimulated VCAM-1 immunofluorescence, high-content imaging; at 2 µM; stronger effect = higher value; scaled per plate to unstimulated/TNFa-only wells.
As to `COc1ccccc1NC1=NC(c2ccc(Cl)cc2)N=C(N)N1` (configuration not stated), the activation is -12.5%.

For the compound `COc1ccc(CC(=O)Nc2sc(Cc3ccccc3)c(C)c2C(N)=O)cc1`, the activation was 8.4%.

For the compound `CC1(C)CC(=O)C=C(N2CCCC2)C1`, the activation was 79% (active).

In the case of `Cc1[nH]n(-c2ccc(Cl)cc2)c(=O)c1/C=N/n1c(C)nc2ccccc2c1=O`, the activation is 9.2%.

As for `Cc1ccc(OCC(O)CN2CCN(CC(O)COc3ccc(C)cc3Cl)CC2)c(Cl)c1` (configuration not stated), the activation is -1.2%.

As to `O=C(Nc1ccc(F)cc1)c1cccnc1N1CCOCC1`, the activation was -3.5%.

For the compound `CCOC(=O)NCc1ccc2c(c1)OCO2`, the activation was -8.2%.

Regarding `Oc1ccc2nc(Cc3ccccc3)[nH]c2c1`, the activation is 5.6%.

In the case of `O=C(CSCc1ccccc1Cl)NNC(=O)c1ccccc1`, the activation was -5.4%.

For `Cc1ccc(S(=O)(=O)NCCSC(C)(C)C)cc1`, the activation is -9%.

`C/C(=C\C(=O)c1cccnc1)Nc1ccc(C)c(C)c1`: the activation is -89.1%.

In the case of `Cc1ccc(OCC(=O)Nc2cccc3c2CCCC3)cc1C`, the activation was -1.7%.

For the compound `CSCc1cc(N2CCOCC2)nc(SCc2ccc(Cl)cc2Cl)n1`, the activation is -7.6%.

In the case of `O=C(Cc1ccc(-n2c(=O)[nH]c3ccccc3c2=O)cc1)N1CCN(c2cccc(Cl)c2)CC1`, the activation was -1.2%.

Consider `COc1cc(/C=N\NC(=O)C2C(=O)NCC2c2ccccc2)cc(OC)c1O` (configuration not stated), for which the activation is -1.5%.

`COc1ccc(C(C(=O)NCc2ccccc2)N(Cc2cccs2)C(=O)c2cnccn2)cc1` (configuration not stated): the activation is -2.8%.

In the case of `Cc1cc(NC(=O)COc2ccc(Cl)cc2Cl)n(CCC#N)n1`, the activation is 4.1%.

For `CCC(c1nnnn1Cc1ccco1)N(CCc1ccccc1)Cc1cc2cccc(C)c2[nH]c1=O` (configuration not stated), the activation was -0.4%.

Take `O=C(CO/N=C/c1ccccc1O)NNC(=O)c1ccccc1Cl`: the activation is 2.1%.

Take `C=C(Br)CN1CCN(CC(=C)Br)CC1`: the activation was 17.8%.

As to `CCC(=O)Nc1ccc(S(=O)(=O)NCC2CCCO2)cc1` (configuration not stated), the activation was -5.4%.

In the case of `C=C(C)CNC(=S)/N=c1\scc(C)n1CC`, the activation was -4.4%.

Regarding `O=c1c2ccccc2nc2n1C(CSCc1cccc(C(F)(F)F)c1)CS2` (configuration not stated), the activation was -7.9%.

With `CC(c1ccccn1)N(CCN(C)C)C(=S)Nc1ccccc1F` (configuration not stated), the activation was 1.7%.

Consider `CCn1c(NC(=O)c2ccccc2)c(-c2cccs2)c(=O)c2ccccc21`, for which the activation is -8.7%.

`O=C(Nc1cc2c3c(c1)C1CCCC1CN3CC1CCCC21)c1ccc([N+](=O)[O-])cc1` (configuration not stated): the activation is -2.9%.

As to `COc1cc(-c2nc(-c3ccncc3)no2)cc(OC)c1OC`, the activation is 1.5%.

Take `O=C(COc1ccc2ccccc2c1)N1CCN(C(=O)c2cccs2)CC1`: the activation was -21.6%.

For `COC(=O)c1ccc(NC(=O)Nc2ccc(C)cc2)cc1`, the activation was -1.4%.

Turning to `CCCN1Cc2cccc(C(=O)Nc3ccc(S(=O)(=O)N4CCCCCC4)cc3)c2C1=O`, the activation was 1.5%.

Consider `NS(=O)(=O)c1cccnc1Nc1cccc(Cl)c1`, for which the activation was 4.4%.

Turning to `CCCNS(=O)(=O)c1ccc2c(c1)CCCN2C(C)=O`, the activation was -100%.

With `O=C(O)c1ccc(COc2c(F)c(F)cc(F)c2F)o1`, the activation was 1.5%.

For `Cc1ccc2c(Cl)c(C(=O)NCCCn3ccnc3)sc2c1`, the activation is -28.3%.

Turning to `CCN(CC)CCCNC(=O)CCc1ccccc1`, the activation was 4.1%.

For `O=C(NCCN1CCN(Cc2ccccc2)CC1)c1cc2c(=O)[nH]c3ccccc3c2s1`, the activation was 2.1%.

On to `CCCc1nc2scc(-c3ccc(C)cc3)c2c(=O)n1N`, for which the activation was -5.6%.

For the compound `Cc1ccc2c(c1)sc1ncc(NC(=O)c3ccccc3)c(=O)n12`, the activation is -3.1%.

With `COc1ccc(/C=N/Nc2nc3ccccc3o2)cc1OC`, the activation was 32.9% (active).

Take `Cc1nc2nc[nH]n2c(=O)c1NC(=O)c1cccc(OCC(C)C)c1`: the activation is -5.4%.

`Cc1ccc(Cn2nnc3c(=O)n(CC(=O)N4CCCCC4)cnc32)cc1`: the activation is 5.6%.

`COc1ccc(-c2cc(C(F)(F)F)nc(SCCC(=O)NCc3ccco3)n2)cc1`: the activation is -32.5%.

Consider `Cc1ccc(N2C(=O)c3ccccc3C2(O)c2ncc[nH]2)cc1` (configuration not stated), for which the activation is -0.7%.

Consider `CCOC(=O)N1CCN(C(=O)CN(c2ccc(C)c(C)c2)S(=O)(=O)c2ccccc2)CC1`, for which the activation is 0.5%.

Turning to `CCOC(=O)c1sc(NC(=S)n2cc(C)cn2)c(C(=O)OCC)c1C`, the activation was -0.6%.

As for `Cc1cccc(C)c1OC(=O)CSc1nnc(-c2ccccc2)o1`, the activation was 3.9%.

For the compound `CCOc1ccc(N=C2NC(=O)S/C2=C\c2ccc(O)cc2)cc1`, the activation was 29.2% (active).

For `CCCOc1cc(C)c(S(=O)(=O)n2nnc3ccccc32)cc1C`, the activation is 45.5% (active).

Take `CCOC(=O)c1ccc(NC(=O)CSc2ncccn2)cc1`: the activation is 21.4%.

Consider `CC(C)C(=O)N1CCN(c2nc(-c3ccccc3)c3c(c2C#N)CC(C)(C)OC3)CC1`, for which the activation is -36.7%.

`COc1ccc(-c2nnc(SCC(=O)NC3CCCCC3)o2)cc1OC`: the activation is -87.2%.

As for `Cc1n[nH]c(C)c1S(=O)(=O)N1CCCC(C(=O)NCC2COc3ccccc3O2)C1` (configuration not stated), the activation was -3.9%.

With `CC1(C)C/C(=C(/C#N)C(N)=O)CCO1`, the activation was 3.2%.

On to `COc1ccc(CCN(Cc2cc3cccc(C)c3[nH]c2=O)C(=O)N2CCCC2)cc1OC`, for which the activation is -91.4%.

Regarding `CCCNC(=O)Nc1ccccc1C(=O)Nc1ccc(OC)cc1`, the activation was -2.4%.

Take `O=C(Nc1ccncc1)c1c(F)cccc1F`: the activation is 76.2% (active).

`CN1CCN(c2nc3c(c(=O)[nH]c(=O)n3C)n2Cc2cccc3ccccc23)CC1`: the activation was -8.9%.

Turning to `O=C(c1ccco1)N1CCN(C(=O)C2c3ccccc3Oc3ccccc32)CC1`, the activation was -5.9%.

As to `O=C(CS(=O)(=O)Cc1ccccc1)NCC1CCCO1` (configuration not stated), the activation was 24.8%.

Turning to `O=C(Cn1cnc2c(nnn2Cc2ccc(F)cc2)c1=O)NCc1ccc2c(c1)OCO2`, the activation was -6.6%.

Turning to `C=CCn1c(N)c(C(=O)OCC(C)C)c2nc3ccccc3nc21`, the activation is -94.4%.

Consider `CCOc1ccc(NC(=O)Nc2ccc(N(C)C(C)=O)cc2)cc1`, for which the activation was 16.6%.
